Laboratory results reported in ChEMBL document CHEMBL1157539, “Thousands of chemical starting points for antimalarial lead identification” (Nature, 2010).

Legend:
Assay type in all cases: functional
Plasmodium falciparum [1] = assay: GSK_TCMDC: Inhibition of Plasmodium falciparum 3D7 in whole red blood cells, using parasite LDH activity as an index of growth. Test compounds present at 2uM
Plasmodium falciparum [2] = assay: GSK_TCMDC: Inhibition of Plasmodium falciparum Dd2 in whole red blood cells, using parasite LDH activity as an index of growth. Test compounds present at 2uM
HepG2 = assay: GSK_TCMDC: Percent inhibition of human HepG2 cell line. Test compounds present at 10uM.

SMILES | Inhibition (Plasmodium falciparum [1]) | Inhibition (Plasmodium falciparum [2]) | Inhibition (HepG2)
COc1cc(C)nc2ccc(NC(=O)c3cc(C(F)(F)F)cc(C(F)(F)F)c3)cc12.Cl | 100% | 99% | 16%
COc1ccccc1CCNc1nc(C)cc(N[C@@H](Cc2ccccc2)C(=O)NCCc2ccccc2)n1.O=C(O)C(F)(F)F | 100% | 89% | 16%
COc1ccc(C(=O)Cn2nc(-c3ccc(Cl)cc3)ccc2=O)c(OC)c1 | 93% | 70% | 0%
CN(C)CCN(C)Cc1cccc(-c2cccc(NC(=O)c3cccc(C#N)c3)c2)c1.O=C(O)C(F)(F)F | 92% | 10% | 0%
CCNC[C@H]1CCCN1CCOc1ccc(-n2cnc3cc(-c4ccc(Cl)cc4)sc3c2=O)cc1OC.O=C(O)C(F)(F)F | 97% | 39% | 53%
COc1ccc(CNC2CCN(C)CC2)cc1-c1ccc(S(=O)(=O)NCc2cccnc2)s1.O=C(O)C(F)(F)F | 100% | 3% | 10%
Cl.O=C(Nc1ccc(C(=O)OCC2CCCN3CCCCC23)cc1)c1ccc([N+](=O)[O-])cc1 (configuration not stated) | 95% | 25% | 5%
CCN(CC)CCN(Cc1ccc(-c2ccc(C(F)(F)F)cc2)cc1)C(=O)Cn1c(CCc2cccc(F)c2F)nc(=O)c2cc(C)ccc21.O=C(O)C(O)C(O)C(=O)O | 95% | 43% | 19%
COc1cc(NCC(C)CNCc2cn(Cc3ccccc3)c3ccccc23)nc2ccccc12 (configuration not stated) | 90% | 55% | 21%
CC(=O)Nc1ccc(C(=O)Nc2ccc(-c3cccc(-c4nc5cc(F)ccc5[nH]4)c3)cc2)cn1 | 100% | 84% | 13%
CCOc1ccc(C(=O)Nc2cc(Cl)ccc2O)cc1Cl | 83% | 84% | 11%
CCCN(CCC)CC(O)COc1ccccc1C(=O)Nc1ccccc1 (configuration not stated) | 92% | 95% | 6%
CCCNC(=O)C1Cc2cc(OC)c(OC)cc2C2(N1)C(=O)N(Cc1cccc(OC)c1)c1ccccc12 (configuration not stated) | 91% | 63% | 11%
Cc1ncccc1C(=O)Nc1ccc(-c2cccc(-c3nc4cccc(C)c4[nH]3)c2)cc1 | 95% | 31% | 6%
CCOC(=O)Cc1nc(C(=O)OCC)c(N)[nH]1.Cl | 94% | 24% | 2%
O=C(/C=C/c1ccc(Cl)cc1)NCCCCCN1CCC(C(=O)Nc2cccc(Cl)c2)CC1 | 97% | 0% | 22%
COc1cccc(Nc2nc(NCCO)c3ccccc3n2)c1.Cl | 99% | 88% | 1%
O=C(/C=C/c1ccc(-c2ccccc2)cc1)NCCCCCN1CCC(c2c[nH]c3ccccc23)CC1 | 97% | 23% | 91%
COc1cc2nc(NCCCO)nc(Nc3ccc(Oc4ccccc4)cc3)c2cc1OC | 100% | 100% | 24%
COc1nc2c(CCN3CC[C@H](NCc4ccc5c(c4)NC(=O)CO5)[C@H](O)C3)c(Cl)cnc2cc1F.Cl | 90% | 22% | 21%

SMILES | Inhibition (Plasmodium falciparum [1]) | Inhibition (Plasmodium falciparum [2]) | Inhibition (HepG2)
Cc1[nH]c(C)c(-c2ccc(OCc3ccccc3C(F)(F)F)nc2)c(=O)c1Br | 98% | 97% | 35%
CCc1cc(Br)c(CNCCCNc2cc(=O)c3ccccc3[nH]2)s1.Cl | 90% | 45% | 6%
COc1ccc(CCN(C)CCCN2CCC(NC(=O)c3cccc4c(=O)c5ccccc5sc34)CC2)cc1OC.O=C(O)C(=O)O | 97% | 79% | 67%
c1ccc([C@H]2CN3CCSC3=N2)cc1 [LEVAMISOLE] | 93% | 1% | 11%
CC1CN(c2cnn(C/C=C/c3ccc(NC(=O)c4ccc5nonc5c4)cc3)c(=O)c2Cl)CC(C)N1.O=C(O)C(F)(F)F (configuration not stated) | 94% | 35% | 71%
O=C(NCCCN1CCN(c2cccc(Cl)c2)CC1)c1ccc(-c2nc3cc(Cl)c(Cl)cc3[nH]2)cc1 | 98% | 95% | 3%
O=C(O)C(F)(F)F.O=S(=O)(NCCN1CCCC1)c1cccc(-c2cccc(CNCc3ccc(F)cc3)c2)c1 | 99% | 73% | 41%
CC(C)(C)c1ccc(/C=C/C(=O)NCCCCCN2CCC(c3c[nH]c4ccccc34)CC2)cc1 | 91% | 12% | 70%
COc1cccc(NC(=O)c2ccc(NCCCN3CC(C)CC(C)C3)c([N+](=O)[O-])c2)c1 (configuration not stated) | 100% | 68% | 14%
CCCC(CNCc1ccc(Cl)c(C(F)(F)F)c1)CNc1nc2cnccc2[nH]1.Cl (configuration not stated) | 99% | 8% | 26%
CN(Cc1ccccc1)C(=O)c1nn(CCCN2CCC(N3CCCC3)CC2)cc1-c1ccc(Cl)c(Cl)c1 | 100% | 66% | 43%
COc1cc(C(=O)Nc2ccc(-c3nc4ccccc4[nH]3)cc2)cc(OC)c1OC | 99% | 33% | 13%
COc1ccc(C(=O)CCC(=O)N(Cc2ccc(-c3ccc(CNCCc4ccc(S(C)(=O)=O)cc4)cn3)cc2)C2CCN(Cc3ccccc3)CC2)cc1F.O=C(O)C(F)(F)F | 99% | 72% | 20%
O=C(O)C(F)(F)F.c1cc(CN2CCCCC2)cc(-c2ccc(-c3nc4ccccc4[nH]3)s2)c1 | 100% | 100% | 11%
CS(=O)(=O)O.NC1=NC(CCc2ccccc2)N(c2ccccc2)C(N)=N1 (configuration not stated) | 94% | 15% | 1%
CCCCN1CCN(CCCCNc2c3ccccc3nc3ccccc23)CC1.Cl | 100% | 5% | 27%
Cc1cccc(C(=O)Nc2ccc(N3CCCN(Cc4cccc(O)c4)CC3)cc2)c1.O=C(O)C(F)(F)F | 92% | 44% | 2%
COc1ccc2nccc([C@@H](O)CN3CCC(NC(=O)/C=C/c4ccc(Cl)c(C(F)(F)F)c4)CC3)c2c1 | 100% | 89% | 11%
NC(=O)c1cnc2ccc(-c3cncs3)cc2c1Nc1ccc(F)c(Cl)c1 | 97% | 99% | 3%
Cc1cc(=O)c2cc(Oc3ccc(OC(F)(F)F)cc3)ccc2[nH]1 | 86% | 71% | 20%

SMILES | Inhibition (Plasmodium falciparum [1]) | Inhibition (Plasmodium falciparum [2]) | Inhibition (HepG2)
CC(C)Cn1cc(C2CCN(CCN3CCC(CNC(=O)c4ccc(-c5ccc(C(F)(F)F)cc5)cc4)CC3)CC2)c2ccccc21 | 100% | 87% | 100%
CCNc1cc(C(=O)N[C@@H](Cc2ccccc2)[C@H](O)CNC(C)(C)c2cccc(OC)c2)cc(N2CCCC2=O)c1.O=CO | 100% | 99% | 0%
O=C(NC1CC1)c1ccc(N2CCCC(COc3ccc4c(c3)CCCC4)C2)nc1 (configuration not stated) | 85% | 65% | 0%
COc1ccc(C[C@H](N)C(=O)N[C@H]2[C@@H](O)[C@H](n3cnc4c(N(C)C)ncnc43)O[C@@H]2CO)cc1 [PUROMYCIN] | 100% | 100% | 99%
Cc1ccc(CNC(=O)[C@H](Cc2ccccc2)Nc2cc(C)nc(NCCc3ccc(F)cc3)n2)cc1.O=C(O)C(F)(F)F | 98% | 22% | 10%
Cn1cc(C2CCN(CCCCNC(=O)c3sc(-c4ccc(C(F)(F)F)cc4)nc3CO)CC2)c2ccccc21 | 95% | 15% | 46%
CCOc1cc(C(=O)Nc2cccnc2)cc(Br)c1OCCC(C)C | 88% | 51% | 4%
COc1ccc(Nc2cc(C)nc(NCc3ccc4c(c3)OCO4)n2)cc1 | 99% | 78% | 26%
N#CCCN1CCN(Cc2ccc(-c3cccc(-c4nc5cc(F)ccc5[nH]4)c3)cc2)CC1.O=C(O)C(F)(F)F | 91% | 17% | 16%
COc1ccc2nccc([C@@H](O)CN3CCC(c4cc(-c5ccc(Cl)cc5)[nH]n4)CC3)c2n1 | 97% | 56% | 43%
CN(C)CCNC(=O)c1ccc(-c2ccc3c(Nc4ccccc4)c(C(N)=O)cnc3c2)cc1 | 99% | 68% | 9%
O=C(Nc1ccc2[nH]c(-c3ccc4nc(NC(=O)C5CCCCC5)sc4c3)nc2c1)C1CCCCC1 | 100% | 68% | 84%
CC(=O)Oc1cc(C(=O)Nc2ccc(Cl)cc2)cc2ccccc12 | 88% | 47% | 16%
Cc1cc(O)c(-c2cc(C(=O)Nc3cccnc3)[nH]n2)cc1C | 97% | 97% | 12%
COc1ccc2nccc(NC(=O)N3CCC(NCc4cc5c(F)ccc(F)c5[nH]4)CC3)c2n1.O=C(O)C(=O)O | 99% | 40% | 6%
CN1CCN(c2ccc(-c3cccc(NC(=O)c4cccc([N+](=O)[O-])c4)c3)nn2)CC1 | 99% | 35% | 21%
Cc1nc(-c2ccc(-c3ccc(NC(=O)c4coc5ccc(N6CC(C)NC(C)C6)cc45)cc3)c(C)c2)no1.Cl (configuration not stated) | 100% | 88% | 1%
COC(=O)c1ccc(CC(C)NCC(O)c2ccc(C(O)CNC(C)Cc3ccc(C(=O)OC)cc3)cc2)cc1.O (configuration not stated) | 88% | 13% | 24%
CC(O)C(=O)O.COc1cc(Cc2cnc(N)nc2N)c2c(c1OC)OC(C)(C)C=C2 | 93% | 2% | 7%
